Here are results for 27 molecules from PubChem BioAssay (EPA / NIEHS).

“And” between values parts separate entries of the source, which are not always exact repeats. Identical values can stand only once. The source made the active and inactive calls. The calls were made as follows: active = hit-call score of the fitted dose curve at least 0.9, where 1 is the maximum; inactive = score below 0.9.

Experiment [1] is described as follows: BSK_BT_PBMCCytotoxicity: PBMC Cytotoxicity Assessment in the BioMAP Diversity Plus: BT Assay (AID 2284225).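 Also: PBMC viability measured by Alamar Blue dye reduction fluorescence.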 As to conditions: primary human B cells with PBMC. An outline of the steps: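 75,000 cells/well; cpd 1 h → SEB + TSST-1 (20 ng/mL final each) → 90 h → Alamar Blue 6 h → fluor. 546/580 nm. DMSO = neg. control/baseline.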
Read-out in experiment [2]: Secreted IgG (sIgG), gene 3500
As to the kind of experiment: BSK_BT_sIgG: BioMAP Diversity Plus: BT Assay for Secreted IgG (sIgG) Biomarker Activity (AID 2284226). As to conditions: primary human B cells with PBMC. An outline of the steps:
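Secreted IgG from a human primary B cell–PBMC co-culture was measured by ELISA 24 hours after dosing, with DMSO defining baseline activity.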

The nature of experiment [3]: BSK_BT_Bcell_Proliferation: Viability Assessment in the BioMAP Diversity Plus: BT Assay for B cell Proliferation (AID 2284227). The note with it: primary human B cells with PBMC. The method, boiled down:
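Read-out is absorbance at 560 nm from sulforhodamine B staining of total protein, reflecting relative cell numbers in a human B cell and PBMC co-culture after 72 h of chemical exposure. Values were referenced to DMSO.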

Read-out in experiment [4]: Interleukin 6 (IL6), IL6 (gene 3569)
As to the kind of experiment: BSK_BT_xIL6: BioMAP Diversity Plus: BT Assay for Interleukin 6 (IL6) Biomarker Activity (AID 2284228). The note with it: primary human B cells with PBMC. An outline of the steps: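 IL-6 secretion measured (Luminex xMAP) in human primary B cell + PBMC co-culture at 24 h of chemical exposure; DMSO served as negative control and activity baseline, with curves fitted for increase.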

Read-out in experiment [5]: Interleukin 17A (IL17A), IL17A (gene 3605)
The experiment in a line: BSK_BT_xIL17A: BioMAP Diversity Plus: BT Assay for Interleukin 17A (IL17A) Biomarker Activity (AID 2284229). As to conditions: primary human B cells with PBMC. An outline of the steps:
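Human primary B cells plus PBMC, treated 24 h with chemicals; supernatant IL-17A quantified on Luminex xMAP beads. Gain of signal over DMSO control scored as activity.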

Read-out in experiment [6]: Tumor necrosis factor (Homo sapiens) (UniProt P01375)
The experiment in a line: BSK_BT_xTNFa: BioMAP Diversity Plus: BT Assay for Tumor necrosis factor alpha (TNF-alpha) Biomarker Activity (AID 2284230). As to conditions: primary human B cells with PBMC. An outline of the steps:
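Human primary co-culture of B cells and peripheral blood mononuclear cells; TNF-alpha in supernatant, 24 h post-dose, Luminex multiplex; DMSO = baseline.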

Read-out in experiment [7]: Vascular cell adhesion molecule 1 (VCAM1), VCAM1 (gene 7412)
The experiment in a line: BSK_MyoF_VCAM1: BioMAP Diversity Plus: MyoF Assay for Vascular cell adhesion molecule 1 (VCAM1) Biomarker Activity (AID 2284231). The note with it: primary human lung fibroblasts. An outline of the steps:
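VCAM-1 levels, lung fibroblasts, ELISA, 24 h exposure, increase scored relative to DMSO.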

Chain of Tumor necrosis factor (Homo sapiens) (P01375 whole entry, looked up): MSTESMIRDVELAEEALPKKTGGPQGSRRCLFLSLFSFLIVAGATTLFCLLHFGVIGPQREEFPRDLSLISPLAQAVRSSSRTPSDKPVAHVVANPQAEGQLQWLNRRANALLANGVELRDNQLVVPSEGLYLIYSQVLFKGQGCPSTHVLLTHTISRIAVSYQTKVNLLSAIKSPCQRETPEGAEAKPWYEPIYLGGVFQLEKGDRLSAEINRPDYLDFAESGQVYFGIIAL

Regarding `Nc1cccc(N)n1`, the outcome in experiment [1], in experiment [2], in experiment [3], in experiment [4], in experiment [5] and in experiment [6] was inactive. The outcome in experiment [7] was inactive.

For `O=C1CCCCCCCCCCCN1`, the result in experiment [1], in experiment [2], in experiment [3], in experiment [4], in experiment [5] and in experiment [6] was inactive. In addition, the result in experiment [7] was inactive.

The AC50 is the concentration giving half of the maximal activity seen. In the case of `CCNc1nc(NC(C)(C)C)nc(OC)n1`, the result in experiment [1], in experiment [3], in experiment [4], in experiment [5], in experiment [6] and in experiment [7] was inactive. For the same molecule, the concentration at half-maximal activity (AC50) in experiment [2] is 13.9 µM (active).

In the case of `C=CC(=O)OCC(C)OCC(C)OCC(C)OC(=O)C=C` (stereo not drawn), the AC50 in experiment [1] was 13.1 µM (active); in experiment [2] it was 3.06 µM (active); in experiment [3] it was 11.5 µM (active); in experiment [4] it was 5.07 µM (active); in experiment [5] it was 7.92 µM (active); in experiment [6], 10.3 µM (active). Also, the concentration at half-maximal activity (AC50) in experiment [7] is 30.1 µM (active).

On to `C[N+](C)(C)CCCNS(=O)(=O)C(F)(F)C(F)(F)C(F)(F)C(F)(F)C(F)(F)C(F)(F)C(F)(F)C(F)(F)F`, for which the result in experiment [1], in experiment [3] and in experiment [4] was inactive. For the same molecule, the half-maximal activity concentration (AC50) in experiment [2] was 52.4 µM (active) and 52.6 µM (active); in experiment [5] it was 30 µM (active); in experiment [6] it was 30 µM (active) and 20.4 µM (active); in experiment [7] it was 44.5 µM (active) and 57 µM (active).

For `CC(C)[N+](C)(CCOC(=O)C1c2ccccc2Oc2ccccc21)C(C)C`, the result in experiment [1], in experiment [2], in experiment [3], in experiment [4], in experiment [5] and in experiment [6] was inactive. For the same molecule, the result in experiment [7] was inactive.

With `CC/C=C\C/C=C\C/C=C\CCCCCCCC(=O)OC`, the half-maximal activity concentration (AC50) was 17.4 µM (active) in experiment [1]; 5.15 µM (active) in experiment [2]; 21.6 µM (active) in experiment [3]; 13.5 µM (active) in experiment [4]; 12 µM (active) in experiment [5]; 27.8 µM (active) in experiment [6]. In experiment [7], the AC50 was 11.1 µM (active).

Regarding `CCCCCC1=CCCC1=O`, the result in experiment [1], in experiment [3], in experiment [4], in experiment [5], in experiment [6] and in experiment [7] was inactive. In addition, the AC50 in experiment [2] is 20 µM (active).

As for `CC=C(C)C(C)=O`, the result in experiment [1], in experiment [2], in experiment [3], in experiment [4], in experiment [5] and in experiment [6] was inactive. In addition, in experiment [7], the outcome was inactive.

With `c1ccc2c(c1)[nH]c1ccccc12`, the result in experiment [1], in experiment [2], in experiment [3], in experiment [4], in experiment [5] and in experiment [6] was inactive. In addition, in experiment [7], the result was inactive.

Take `O=C1CCCCCCCCCCC1`: the outcome in experiment [1], in experiment [2], in experiment [3], in experiment [4], in experiment [5] and in experiment [6] was inactive. The result in experiment [7] was inactive.

As for `CCCCCCOC(=O)CCCCC(=O)OCCCCCC`, the result in experiment [1], in experiment [2], in experiment [3], in experiment [4], in experiment [5] and in experiment [6] was inactive. Also, the result in experiment [7] was inactive.

`CCOC(=O)C1=NN(c2ccc(Cl)cc2Cl)C(C)(C(=O)OCC)C1` (stereo not drawn): the outcome in experiment [1], in experiment [3], in experiment [4], in experiment [5], in experiment [6] and in experiment [7] was inactive. The AC50 in experiment [2] was 20 µM (active).

As to `CCCCC1C(=O)N(c2ccccc2)N(c2ccccc2)C1=O`, the outcome in experiment [1], in experiment [2], in experiment [3], in experiment [4], in experiment [5] and in experiment [6] was inactive. For the same molecule, the result in experiment [7] was inactive.

Turning to `CC(C)CCCCCOC(=O)CS`, the outcome in experiment [1], in experiment [2], in experiment [3], in experiment [4], in experiment [5] and in experiment [6] was inactive. Also, the result in experiment [7] was inactive.

On to `Cc1c(O)cccc1O`, for which the outcome in experiment [1], in experiment [2], in experiment [3], in experiment [4], in experiment [5] and in experiment [6] was inactive. The result in experiment [7] was inactive.

As to `CC/C=C\CCOC(=O)c1ccccc1O`, the outcome in experiment [1], in experiment [3], in experiment [4], in experiment [5] and in experiment [6] was inactive. In addition, the concentration at half-maximal activity (AC50) in experiment [2] was 7.02 µM (active); in experiment [7], 34.2 µM (active).

Regarding `CC1=CC=C(C(C)C)CC1`, the result in experiment [1], in experiment [3], in experiment [4], in experiment [5], in experiment [6] and in experiment [7] was inactive. Besides, in experiment [2], the AC50 is 20 µM (active).

For `c1ccc2sc(SSN3CCOCC3)nc2c1`, the AC50 in experiment [1] is 13.2 µM (active); in experiment [2], 8.43 µM (active); in experiment [4], 13.3 µM (active); in experiment [5] it was 20 µM (active); in experiment [6] it was 24.3 µM (active); in experiment [7] it was 30.4 µM (active).

On to `CCC1(C)C(=O)N(Cl)C(=O)N1Cl` (stereo not drawn), for which the outcome in experiment [1], in experiment [2], in experiment [3], in experiment [4], in experiment [5] and in experiment [6] was inactive. Besides, the outcome in experiment [7] was inactive.

For the molecule `CCOC(=O)/C=C\C(=O)OCC`, the outcome in experiment [1], in experiment [2], in experiment [3], in experiment [4], in experiment [5] and in experiment [6] was inactive. Also, the outcome in experiment [7] was inactive.

On to `CCN1CN(CC)CN(CC)C1`, for which the outcome in experiment [1], in experiment [2], in experiment [3], in experiment [4], in experiment [5] and in experiment [6] was inactive. Moreover, the outcome in experiment [7] was inactive.

Consider `C=C(C)C(=O)OCCCCCCCCCCCC`, for which the outcome in experiment [1], in experiment [2], in experiment [3], in experiment [4], in experiment [5] and in experiment [6] was inactive. For the same molecule, the outcome in experiment [7] was inactive.

Consider `CCCCCCC=O`, for which the outcome in experiment [1], in experiment [2], in experiment [3], in experiment [4], in experiment [5] and in experiment [6] was inactive. In addition, the outcome in experiment [7] was inactive.

With `O=C(Oc1ccccc1)c1ccccc1C(=O)Oc1ccccc1`, the AC50 in experiment [1] is 20 µM (active); in experiment [3] it was 26.2 µM (active); in experiment [7], 20 µM (active). Besides, the result in experiment [2], in experiment [4], in experiment [5] and in experiment [6] was inactive.

As to `CCc1cccc(C)c1N(C(=O)CS(=O)(=O)O)C(C)COC` (stereo not drawn), the outcome in experiment [1], in experiment [2], in experiment [3], in experiment [4], in experiment [5] and in experiment [6] was inactive. Moreover, the outcome in experiment [7] was inactive.

Consider `CCCCCCCCCCCC(C)=O`, for which the result in experiment [1], in experiment [2], in experiment [3], in experiment [4], in experiment [5] and in experiment [6] was inactive. Further, in experiment [7], the outcome was inactive.
